Compound activity as filed in PubChem BioAssay.
PINK1 expr mod – changes PINK1 expression; PINK1 immunofluorescence, high-content cytometry, 24 h; Potency, µM (series often up to 76.6 µM), actives largely listed as activators; 410,000 compounds, 0.2% hits; AID 624263; active means well fitted activation curve with a large enough effect; inconclusive means small, poorly fitted or top-dose-only effect; cell line not stated here; further: nearly all actives have a fitted effect of over 65% in size
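Cells are seeded, rested 12 hours, then given compound at five concentrations or DMSO for 24 hours. After fixation, blocking and antibody staining, PINK1 amount and mitochondrial localization are scored; CCCP serves as control.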
MCF10A rereplic – DNA re-replication induction in MCF 10a cells; MCF 10A DNA re-replication, Hoechst nuclear intensity, 48 h; Potency, µM (titrated, usually from 46.1 µM), usual class: activators; AID 624296; 350,000 compounds, 2.9% hits; further: nearly all actives have a fitted effect of over 50% in size
KB-V1 MDR tox – kills drug-selected multidrug resistant KB-V1 cells | KB-V1 MDR cells viability, CellTiter-Glo, 72 h | Potency, µM (doses to about 46.1 µM), actives largely listed as cytotoxic | 400,000 compounds, 3.4% hits | AID 1347076; further: nearly all actives have a fitted effect of over 60% in size
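KB-V1, DMEM (no phenol red) + 10% FBS; cpd pin-transferred, titration series; 72 h, 37 degrees C; CellTiter-Glo, luminescence. Data normalized, curve-fit.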
KB-3-1 cytotox – KB-3-1 parental cell cytotoxicity; KB-3-1 viability, CellTiter-Glo ATP luminescence, 72 h; Potency, µM (top dose mostly 46.1 µM), usual class: cytotoxic; 400,000 compounds, 1.4% hits; AID 1347075; further: nearly all actives have a fitted effect of over 60% in size
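Parental KB-3-1 viability, qHTS format: 72 h compound exposure, 37 °C; CellTiter-Glo; media-only wells and DMSO plates as controls; concentration-effect fits on corrected data.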
SW480 rerep – DNA re-replication induction in SW480 cells | AID 624297 | 340,000 compounds, 1.8% hits | Potency, µM (highest dose often 46.1 µM), usual class: activators | SW480 DNA re-replication, Hoechst DNA content imaging, 48 h; further: nearly all actives have a fitted effect of over 55% in size
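Compounds, transferred as 23 nL by pin tool, were incubated with cells for 48 hr; DNA content per nucleus was then quantified by Hoechst staining and fluorescence plate imaging.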
PTAP TSG101 blk – blocks PTAP/TSG101 interaction to inhibit HIV-1 budding; Fluorescence polarization, FITC-PTAP peptide / Tsg101 binding; 340,000 tested, under 10 active; AID 493005; Potency, µM (highest dose often 115 µM), most hits filed as inhibitors; active means well fitted inhibition curve with a large enough effect in the main read-out, with a control signal flat, not every such curve was filed as active; inconclusive means small, poorly fitted or top-dose-only effect, or effect the other way, or a change in a side signal; inactive means no such curve, though single readings can be large or run the other way
Target sequence (Q99816 whole entry, looked up): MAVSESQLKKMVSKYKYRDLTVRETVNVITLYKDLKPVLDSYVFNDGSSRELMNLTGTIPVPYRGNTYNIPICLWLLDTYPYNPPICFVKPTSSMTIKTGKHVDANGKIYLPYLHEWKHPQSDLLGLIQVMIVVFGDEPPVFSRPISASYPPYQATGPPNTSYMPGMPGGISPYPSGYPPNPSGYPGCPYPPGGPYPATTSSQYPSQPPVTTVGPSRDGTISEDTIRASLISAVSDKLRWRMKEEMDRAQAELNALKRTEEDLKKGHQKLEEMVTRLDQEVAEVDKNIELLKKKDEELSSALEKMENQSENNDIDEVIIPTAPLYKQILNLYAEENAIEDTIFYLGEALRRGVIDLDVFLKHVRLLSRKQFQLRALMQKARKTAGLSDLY
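Fluorescence anisotropy tracks displacement of a FITC-tagged PTAP peptide (50 nM) from the Tsg101 binding domain (10 uM), following a 20 min room-temperature incubation at pH 7.5.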
A number is an active result; . = inactive; ? = inconclusive; / = no result shown. This is a sample that favours compounds with a hit; in the whole collection about 6.8% have one here. Unless noted, the call rests on the fitted dose curve; in most records, active means well fitted curve in the direction sought with a large enough effect; inconclusive means small, poorly fitted or top-dose-only effect, or another doubt; inactive means no such curve, though single readings can be large; an effect the other way counts as inactive or inconclusive.

SMILES	PINK1 expr mod	MCF10A rereplic	KB-V1 MDR tox	KB-3-1 cytotox	SW480 rerep	PTAP TSG101 blk
O=C(c1[nH]c(C(F)(F)F)nc1-c1ccccc1)N1CCN(c2ccccc2)CC1	.	/	?	6.5µM	/	/
CCCCNc1c(-c2ccc(OC)c(Sc3ccc(OC)cc3)c2)nc2cnccn12	.	?	?	?	?	.
O=C(Cn1cc2ccccc2n1)N1CCOc2ccc(C(O)C3CCCCC3)cc2C1 (stereo unspecified)	.	/	/	/	/	/
O=C(N/N=C/c1cc(Br)ccc1O)c1ccncc1	.	?	.	?	?	.
O=C(CSc1ccccc1)Nc1ccc(-c2nc3ccccc3[nH]2)cc1	.	?	?	21µM	.	.
NC(=O)c1ccccc1NC(=O)CCc1ccccc1	.	.	.	.	.	.
CCOC(=O)c1cnn(-c2ccc(C(=O)Nc3ccc(OC(F)(F)F)cc3)cc2)c1N	.	/	.	.	/	/
Cc1ccc2oc(-c3ccc(C)c(NC(=O)Cc4cccs4)c3)nc2c1	.	.	?	.	.	.
COc1cccc(-c2nc(N3CCC(C)CC3)c3ccccc3n2)c1O	.	.	16µM	.	.	.
Cn1c(=O)n(Cc2ccccc2Cl)c(=O)c2c1nc1n2CCN1c1ccccc1	.	/	/	/	/	/
COc1cc(C(=O)N/N=C/c2ccc(OC(=O)c3ccccc3)c(OC)c2)ccc1O	.	.	.	?	20.6µM	.
Cc1ccc(C)c(S(=O)(=O)N2CCCCC2CCNC(=O)C(=O)NCc2ccncc2)c1 (stereo unspecified)	.	.	2.31µM	?	.	.
Cc1cc(C)cc(C(=O)N/N=C/c2ccoc2)c1	.	.	?	.	.	.
C=CCn1c(SCC(=O)Nc2nccs2)nnc1-c1cc2cccc(OC)c2o1	.	.	2.1µM	.	.	.
Cn1ccsc1=NC(=O)c1ccccc1F	.	.	.	.	.	.
Cc1cccc(-n2ncc3c(N4CCN(c5ccccc5)CC4)ncnc32)c1	.	/	.	.	/	/
CC(C)(C)[C@H]1CCC(=O)N(CCSc2ccc(Br)cc2)CC1	/	/	?	.	/	/
C1=C/C(=C2/C=Cc3ccccc32)c2ccccc2N1	/	/	2.3µM	4.6µM	/	/
COCCn1c(=O)[nH]c2cc(C(=O)N3CCN(Cc4ccc5c(c4)OCO5)CC3)ccc2c1=O	.	.	.	.	.	.
C=CC[n+]1c(-c2ccc(OC)c(OC)c2)csc1NNC(=O)Nc1ccccc1	/	.	18µM	?	.	.
CCCCNC(=O)c1cnc2sc(N3CCCCCC3)nn2c1=O	.	/	/	/	/	/
COc1ccccc1CNC(=O)c1ccc(-c2ccccc2C(F)(F)F)o1	?	15µM	.	.	.	.
COc1ccc2c(c1)c1c(c(=O)n(-c3ccccc3C)c(=O)n1CC(=O)Nc1c(C)cccc1C)n2C	.	/	.	.	/	/
CCCn1nnc(NC(=O)c2cc(Br)cc(Br)c2OC)n1	.	.	16µM	.	.	.
O=C(NCc1ccc(F)cc1)c1noc2c1CCCC2	.	.	.	.	?	.
SMILES	PINK1 expr mod	MCF10A rereplic	KB-V1 MDR tox	KB-3-1 cytotox	SW480 rerep	PTAP TSG101 blk
CCOc1ccccc1NC(=O)C(=O)/C=C(\O)c1cc(OC)ccc1OC	.	.	?	.	.	.
COc1ccc(Cl)cc1NC(=O)Cn1c(=O)n2nc(-c3ccccc3)nc2c2ccccc21	.	/	/	/	/	/
O=C1c2ccccc2CC1Sc1nnc(-c2ccncc2)o1 (stereo unspecified)	.	.	.	.	.	.
CCCN(CCC)CCCNC(=O)C1CCCN(S(=O)(=O)c2cccc3nsnc23)C1 (stereo unspecified)	.	/	/	/	/	/
O=C(COc1cccc(F)c1)Nc1nc(-c2ccccn2)cs1	.	/	?	?	/	/
O=S(=O)(c1ccc(F)cc1)N(CCO)CC(O)Cn1c2ccccc2c2ccccc21 (stereo unspecified)	.	.	23.1µM	.	.	/
CCOC(=O)c1sc2nc3c(SCC(=O)O)cc(C(=O)c4cc(F)ccc4O)cn3c(=O)c2c1C	.	3.3µM	.	.	.	.
COc1ccccc1N(CC(=O)NC(C)(C)C)C(=O)Cn1nnc(-c2ccc(C)o2)n1	.	.	2.31µM	.	.	.
CCCNC(=O)c1cc2c(c(-c3cccc(-c4cc5ccccc5o4)c3)n1)[C@@H](CCO)N(C(=O)NC(C)C)C2	.	/	18.4µM	?	/	/
COc1ccc(CCNc2nnc(Sc3nnnn3-c3ccccc3)s2)cc1OC	?	4.61µM	14.6µM	4.11µM	2.91µM	.
COc1ccccc1NC(=O)N(CCN1CCOCC1)Cc1cc2cc(C)cc(C)c2[nH]c1=O	.	.	.	.	.	.
COc1ccc(Cn2c(-c3ccc(C)cc3)c[n+]3ccccc23)cc1	.	?	.	3.26µM	.	.
COc1ccc(C)cc1-n1nnc(S(=O)(=O)c2ccc(C)cc2)c1C	.	/	.	.	/	/
COc1cccc(C(C[N+](=O)[O-])c2c(C)[nH]n(-c3ccccc3)c2=O)c1 (stereo unspecified)	.	.	.	.	?	.
CCc1nc(C)c(-c2ccccc2)c(=O)[nH]1	.	?	.	.	18.4µM	.
O=C(c1nn(Cc2ccccc2)c(=O)c2ccccc12)N1CCN(c2ccccn2)CC1	.	?	2.31µM	.	.	.
C=C(C)C1CC=C(C)/C(=N/NC(=O)c2ccc(NC(=O)CC)cc2)C1 (stereo unspecified)	.	.	15µM	.	.	.
CCCCC(=O)Nc1cccc(NC(=S)NC(=O)C(C)C)c1	.	.	21µM	.	.	.
O=C(c1ccccc1)c1ccc(OCC(O)CNCc2cccc(Cl)c2)cc1 (stereo unspecified)	.	20.6µM	.	.	.	.
CCC1(c2ccccc2)CN(C)C1=O (stereo unspecified)	.	/	.	.	/	/
Cc1ncc2c(c1CNC(=O)c1ccc3c(c1)OCO3)CCN(C(=O)c1noc3c1CCCC3)C2	.	/	/	/	/	/
COc1ccc(CCn2c(N)c(C(=O)NCc3ccco3)c3nc4ccccc4nc32)cc1	.	?	6.5µM	7.3µM	?	.
COc1cccc2c(=O)c(SC(F)(F)C(F)C(F)(F)F)c(C)[nH]c12 (stereo unspecified)	.	?	.	?	16µM	.
COc1ccc(OC)c(C2C(C(=O)Nc3ccc(C)cc3)=C(C)Nc3nnnn32)c1 (stereo unspecified)	.	/	.	.	/	/
CC(C)(C)OC(=O)CNC(=O)c1[nH]cnc1C(=O)Nc1ccc(CNC(=O)OC(C)(C)C)cc1	.	?	?	?	.	.
CCc1ccc(C(=O)C[N+]2(C)CCOCC2)cc1	/	/	.	.	/	/
Cc1c(NC(=O)CSc2ccc(Cl)cc2)cccc1-c1nc2ncccc2o1	.	.	?	.	.	.
Cc1ccn2cc(C34CC5CC(CC(C5)C3)C4)nc2c1	.	?	.	.	20.6µM	.
